Measured values published in PubChem BioAssay (NCATS).
Results filed as inconclusive are left out. Active and inactive are the calls of the source. The call rests on the fitted dose curve; in most records, active means well fitted curve in the direction sought with a large enough effect; inconclusive means small, poorly fitted or top-dose-only effect, or another doubt; inactive means no such curve, though single readings can be large; an effect the other way counts as inactive or inconclusive.

What was measured:
TAB109 = assay: qHTS profiling for inhibitors of Plasmodium falciparum proliferation (AID 504749);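 further: 0% = DMSO vehicle and full inhibition = artemisinin control; nearly all actives have a fitted effect of over 60% in size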; conditions: P. falciparum in erythrocytes, SYBR Green DNA, 72 h; series mostly up to 28.7 µM
Outline: (§1)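 Readout was DNA-dye fluorescence from lysed cultures, ex 485/em 535 nm. Parasitized red cells had grown 72 h with compound; data scaled between 0.29 uM artemisinin and DMSO wells and corrected using vehicle-only plates.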

TAB113 = assay: as above; conditions: P. falciparum in erythrocytes, SYBR Green DNA, 72 h; series mostly up to 28.7 µM
Outline: as §1

TAB165 = assay: as above; conditions: P. falciparum in erythrocytes, SYBR Green DNA, 72 h; series mostly up to 28.7 µM
Outline: as §1

W2 = assay: as above; conditions: P. falciparum in erythrocytes, SYBR Green DNA, 72 h; series mostly up to 28.7 µM
Outline: as §1

CRL-7250 = normal cell line; assay: Cytotoxic Profiling of Annotated Libraries Using Quantitative High-Throughput Screening (AID 1296008); conditions: Five cell lines viability, CellTiter-Glo ATP luminescence, 48-72 h; max response: hits give low values; further: nearly all actives have a fitted effect of over 60% in size; on max response: on the % scale 0 is the no-effect control and ±100 the full control effect
Outline: (§2)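 Cells exposed to compounds for 48 or 72 hr at 37 degrees Celsius. Viability read as ATP-coupled luminescence with CellTiter-Glo after 10 min at room temperature.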

HEK293 = assay: as above; conditions: Five cell lines viability, CellTiter-Glo ATP luminescence, 48-72 h; max response: hits give low values
Outline: as §2

HaCat [1] = assay: as above; conditions: Five cell lines viability, CellTiter-Glo ATP luminescence, 48-72 h; max response: hits give low values
Outline: as §2

KB-3-1 = assay: as above; conditions: Five cell lines viability, CellTiter-Glo ATP luminescence, 48-72 h; max response: hits give low values
Outline: as §2

NIH3T3 = assay: as above; conditions: Five cell lines viability, CellTiter-Glo ATP luminescence, 48-72 h; max response: hits give low values
Outline: as §2

HACAT [2] = assay: qHTS assay to identify novel small-molecules to repurpose for Merkel cell carcinoma treatment (AID 1296009); conditions: MCC and control cell lines, CellTiter-Glo viability, 72 h; at 44.8 µM (top of the series) unless noted; further: nearly all actives have a fitted effect of over 60% in size
Outline: (§3)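 Cells were incubated with compound for 72 hr at 37 degree celsius before CellTiter-Glo addition. Luminescence was normalized with no-cell wells as full cytotoxicity and DMSO as baseline.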

MCC-13 = assay: as above; conditions: MCC and control cell lines, CellTiter-Glo viability, 72 h; series mostly up to 46 µM
Outline: as §3

MCC-26 = assay: as above; conditions: MCC and control cell lines, CellTiter-Glo viability, 72 h; series mostly up to 46 µM
Outline: as §3

MKL-1 = assay: as above; conditions: MCC and control cell lines, CellTiter-Glo viability, 72 h; series mostly up to 46 µM
Outline: as §3

MKL-2 = assay: as above; conditions: MCC and control cell lines, CellTiter-Glo viability, 72 h; series mostly up to 46 µM
Outline: as §3

WaGa = assay: as above; conditions: MCC and control cell lines, CellTiter-Glo viability, 72 h; series mostly up to 46 µM
Outline: as §3

C33A = assay: Primary qHTS to identify gynecologic anti-cancer compounds using libraries of approved drugs and bioactive compounds (AID 1345084); conditions: Gynecologic cancer cell panel viability, ATPlite luminescence, 48 h; series mostly up to 57.5 µM; further: on the % scale 0 is the no-effect control and ±100 the full control effect; nearly all actives have a fitted effect of over 55% in size
Outline: (§4)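 Measured: luminescence after ATPlite addition (15 min, RT). Exposure: 48 h, 37 C, 5% CO2.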

CAOV3 = assay: as above; conditions: Gynecologic cancer cell panel viability, ATPlite luminescence, 48 h; series mostly up to 57.5 µM
Outline: as §4

UISO = assay: qHTS assay to identify novel small-molecules to repurpose for Merkel cell carcinoma treatment (AID 1296009); conditions: MCC and control cell lines, CellTiter-Glo viability, 72 h; series mostly up to 46 µM; further: nearly all actives have a fitted effect of over 60% in size
Outline: as §3

Cc1cc(NS(=O)(=O)c2ccc(N)cc2)nc(C)n1
inactive: Potency (TAB109) | Potency (TAB113) | Potency (TAB165) | Potency (W2) | max response (CRL-7250) -3.14% | max response (HEK293) -0.689% | outcome (HaCat [1]) | max response (KB-3-1) 15.3% | max response (NIH3T3) 4.17% | outcome (HACAT [2]) | Potency (MCC-13) | Potency (MCC-26) | Potency (MKL-1) | Potency (MKL-2) | Potency (WaGa) | Potency (C33A) | Potency (CAOV3)

NC(=S)N/N=C/c1cccnc1
inactive: Potency (TAB109) | Potency (TAB113) | Potency (TAB165) | max response (CRL-7250) -6.1% | max response (HEK293) -29.1% | max response (HaCat [1]) 1.46% | max response (KB-3-1) 2.69% | max response (NIH3T3) 1.77% | Potency (MCC-13) | Potency (MCC-26) | Potency (MKL-1) | Potency (MKL-2) | Potency (UISO) | Potency (WaGa) | Potency (C33A) | Potency (CAOV3)

O=C(O)CCC(=O)Nc1ccc(S(=O)(=O)Nc2nccs2)cc1
inactive: Potency (TAB109) | Potency (TAB113) | Potency (TAB165) | Potency (W2) | max response (CRL-7250) -7.17% | max response (HEK293) -13.9% | max response (HaCat [1]) -28.4% | max response (KB-3-1) 14.8% | max response (NIH3T3) -7.15% | Potency (MCC-13) | Potency (MCC-26) | Potency (MKL-1) | Potency (MKL-2) | Potency (UISO) | Potency (WaGa) | Potency (C33A) | Potency (CAOV3)

FC1(F)C(F)(F)C(F)(F)C2(F)C(F)(F)C(F)(F)C(F)(F)C(F)(F)C2(F)C1(F)F (stereo unspecified)
inactive: Potency (TAB109) | Potency (TAB113) | Potency (TAB165) | Potency (W2) | max response (CRL-7250) 4.26% | max response (HEK293) 3.06% | max response (HaCat [1]) 0.333% | max response (KB-3-1) 4.98% | max response (NIH3T3) 1.4% | Potency (MCC-13) | Potency (MCC-26) | Potency (MKL-1) | Potency (MKL-2) | Potency (UISO) | Potency (WaGa) | Potency (C33A) | Potency (CAOV3)

Cl/C(=C\n1cncn1)c1ccc(Cl)cc1Cl
inactive: Potency (TAB109) | Potency (TAB113) | Potency (TAB165) | Potency (W2) | outcome (CRL-7250) | max response (HEK293) -2.88% | max response (HaCat [1]) -4.78% | max response (KB-3-1) 25.3% | max response (NIH3T3) 0.11% | Potency (MCC-13) | Potency (MCC-26) | Potency (MKL-1) | Potency (MKL-2) | Potency (UISO) | Potency (WaGa) | Potency (C33A) | Potency (CAOV3)

NS(=O)(=O)Cc1noc2ccccc12
inactive: Potency (TAB109) | Potency (TAB113) | Potency (TAB165) | Potency (W2) | max response (CRL-7250) 0.547% | max response (HEK293) -4.5% | max response (HaCat [1]) 1.67% | max response (KB-3-1) 2.97% | max response (NIH3T3) 0.477% | Potency (MCC-13) | Potency (MCC-26) | Potency (MKL-1) | Potency (MKL-2) | Potency (UISO) | Potency (WaGa) | Potency (C33A) | Potency (CAOV3)
